# Measured values reported in PubChem BioAssay (NCI).
# About 83,000 compounds went through this panel and 20% of them were active in at least one assay; those are over-represented in the sample as a whole.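 The endpoint reported here, percent growth, reads 100 for growth as untreated, 0 for no net growth and -100 for all cells dead.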 Unmarked numbers belong to inactive results. Activity calls are given as the source filed them. How the source made its calls: active means growth percent below 10; inactive means the rest.
# Tested on: HL-60(TB) leukemia
# Assay: NCI-60 one-dose screen, 48 h (100 = growth as untreated, 0 = no growth, -100 = all killed)
# Conditions: 10 µM unless noted
row,Compound,growth
1,OC(CCC(O)(c1ccccc1)c1ccccc1)(c1ccccc1)c1ccccc1,-21.7% (active)
2,CC(NC(=O)CCl)c1ccccc1 (configuration not stated),83.4%
3,CC(=O)c1c(/C=C/c2ccc(C)cc2)c2ccccc2[nH]c1=O,99.3%
4,O=S(=O)(Nc1ccc2ccccc2c1)N1CCCCC1,85.1%
5,CCOC(=O)C1=C(c2ccccc2)N=C2SC=C(c3ccc(Cl)cc3)N2C1c1ccc(Cl)cc1 (configuration not stated),52.6%
6,NC(=O)C1(Nc2ccc(Br)cc2)CCCC1,94.8%
7,Cc1cc(C#Cc2ccccc2)ccc1-n1c(/C=C/c2ccc(F)cc2)nc2ccccc2c1=O,34.3%
8,N#CCCCCCCCCCCC#N,98.7%
9,CCCC[C@@H](C=O)NC(=O)[C@H](CC(C)C)NC(=O)[C@H](CC(C)C)NC(=O)OCc1ccccc1,-30.1% (active)
10,Fc1cccc(CNc2c3ccccc3nc3ccccc23)c1,47%
11,CN1C(=C2C(=O)OC(C)(C)OC2=O)CCC1C(=O)NCc1ccc(Cl)cc1Cl (configuration not stated),83.7%
12,NC(N)=N/N=C(\c1ccccc1)C(O)c1ccccc1 (configuration not stated),96.7%
13,CCOC(=O)C/C(=N\Nc1cc(=O)[nH]c2ccc(Cl)cc12)C(=O)OCC,90.6%
14,C=Cc1cnc(Nc2ccc(OC)cc2)nc1NCCCNC(=O)C1CCC1,14.6%
15,COc1cc(Cn2ccc3c2-c2oncc2CC3)cc(OC)c1,16.6%
16,NC(=O)c1c(NC(=O)c2ccc3ccccc3c2)sc2c1CCC(=O)C2,50.9%
17,Cc1ccc2c(n1)C(=O)C(Br)=C(C1CCCC1)C2=O,76.1%
18,CN(C)CCC(O)(Cc1ccccc1)c1ccccc1 (configuration not stated),85%
19,O=C(NCCNc1nccc(-c2c(-c3cccc(O)c3)nc3sccn23)n1)Nc1cccc(C(F)(F)F)c1,36.4%
20,CC(=O)c1cccc(Nc2ncnc3ccc(NC(=O)c4ccco4)cc23)c1,122%
21,Clc1cc(Cl)cc(N2N=C(c3cccc(Nc4ccncc4)c3)CC2c2ccccc2)c1 (configuration not stated),4.62% (active)
22,COc1ccccc1/C=C/C1=C(C)CCC(c2ccccc2OC)C1C (configuration not stated),-41.1% (active)
